Consider 21 molecules from PubChem BioAssay AID1347156 (National Center for Advancing Translational Sciences (NCATS), 2019).

Results filed as inconclusive are left out. Active and inactive are the calls of the source. Calls come from the whole dose curve; as a rule, active = well fitted cell-killing curve with a large enough effect; inconclusive = small, poorly fitted or top-dose-only effect; inactive = flat fitted curve, though single readings scatter.
Potency is the fitted concentration of half-maximal effect.

The nature of the experiment: DAPI mCherry counterscreen qHTS for Zika virus inhibitors. Note: nearly all actives have a fitted effect of over 55% in size. The conditions noted are these: Vero cells, DAPI nuclear count cytotoxicity, imaging 48-72 h, infected with Zika reporter virus, MOI 1; series mostly up to 32.6 µM. In short, it runs like this: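 Imaging read-out after fixation and Hoechst nuclear staining: percent infection from mCherry-positive cells (above 3 SD of negative controls) and nuclear counts. Setup: Vero cells pre-plated overnight, compound added, infected with ZIKV-mCherry (MOI 1), 48-72 hrs, 37 degrees C.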
With `N#CC1C(=O)Nc2scc(-c3ccc(-c4ccccc4O)cc3)c2C1=O` (stereo unspecified), the Potency is 8.91 µM (active).

In the case of `CC1(C)CCC(CN2CCN(c3ccc(C(=O)NS(=O)(=O)c4ccc(NCC5CCOCC5)c([N+](=O)[O-])c4)c(Oc4cnc5[nH]ccc5c4)c3)CC2)=C(c2ccc(Cl)cc2)C1`, the Potency is 5.62 µM (active).

`O=C(O)c1cc(O)c2cccc(O)c2c1O[C@@H]1O[C@H](CO)[C@@H](O)[C@H](O)[C@H]1O`: the Potency entry is “inactive”.

For the molecule `CCOC(=O)c1cccc(NC(=O)CSc2ncc3c(n2)-c2ccc(Cl)cc2N(Cc2ccccc2)S3(=O)=O)c1`, the Potency result is “inactive”.

With `COc1cc(Nc2nc3ccccc3nc2NS(=O)(=O)c2cccc(NC(=O)c3ccc(C)c(OC)c3)c2)cc(OC)c1`, the Potency is 4.47 µM (active).

Regarding `CC(C)c1ccc2c(c1)c(SC(C)(C)C)c(CC(C)(C)C(=O)O)n2Cc1ccc(Cl)cc1`, the Potency was 11.2 µM (active).

Turning to `O=c1c(O)c(-c2ccc(O)c(O)c2)oc2cc(O)cc(O)c12`, the Potency result is “inactive”.

Turning to `Cc1ccccc1NC(=O)Nc1ccc(CN2C(=O)N([C@@H](CC(C)C)C(=O)N[C@@H](CC(=O)O)c3ccccc3)C(=O)C2(C)C)cc1`, the Potency was 7.08 µM (active).

`Cc1cc(NC(=O)c2ccc(Cl)c(Cl)c2)ccc1-c1cc2ccccc2oc1=O`: the Potency is 15.8 µM (active).

In the case of `C/C=C/C=C/C=C/C(=O)O[C@@H]1[C@@H](OC)C2=C(C(=O)N(C(CCC(=O)O)C(=O)O)C2)[C@@]2(C)CCCC(C)(C)[C@H]12` (stereo partly specified), the Potency entry is “inactive”.

With `COc1cc(C2Nc3ccccc3-c3nnc(SCc4ccc(Cl)cc4)nc3O2)ccc1OCC(=O)O` (stereo unspecified), the Potency entry was “inactive”.

In the case of `Cc1cc(C(C#N)c2ccc(Cl)cc2)c(Cl)cc1NC(=O)c1cc(I)cc(I)c1O` (stereo unspecified), the Potency is 8.91 µM (active).

With `C[C@H](NC(=O)C(=O)Nc1ccccc1C(C)(C)C)C(=O)N[C@@H](CC(=O)O)C(=O)COc1c(F)c(F)cc(F)c1F`, the Potency entry was “inactive”.

Regarding `COc1cc(Nc2nc3ccccc3nc2NS(=O)(=O)c2ccc(NC(=O)c3ccc(C)c(OC)c3)cc2)cc(OC)c1`, the Potency is 4.47 µM (active).

Turning to `CC(C)(C)Sc1c(CC(C)(C)C(=O)O)n(Cc2ccc(Cl)cc2)c2ccc(OCc3ccc4ccccc4n3)cc12`, the Potency is 35.5 µM (active).

Consider `COc1ccc(-c2ccccc2)cc1NS(=O)(=O)c1cc(Cl)cc(Cl)c1O`, for which the Potency is 11.2 µM (active).

`COc1cc(Nc2nc3ccccc3nc2NS(=O)(=O)c2ccc(NC(=O)c3ccc(OC)c(C)c3)cc2)cc(OC)c1`: the Potency was 6.31 µM (active).

As to `CC1(C)CCC(C)(C)c2cc3c(cc21)Sc1ccccc1N=C3c1ccc(C(=O)O)cc1`, the Potency is 8.91 µM (active).

Take `O=C(OC1Cc2c(O)cc(O)cc2OC1c1cc(O)c(O)c(O)c1-c1c(C2Oc3cc(O)cc(O)c3CC2OC(=O)c2cc(O)c(O)c(O)c2)cc(O)c(O)c1O)c1cc(O)c(O)c(O)c1` (stereo unspecified): the Potency entry is “inactive”.

`Cc1oc2c(cc(NS(=O)(=O)c3ccc(Cl)cc3)c3ccccc32)c1C(=O)OCc1ccccc1`: the Potency result is “inactive”.

As for `CCN(Cc1cccc(S(=O)(=O)O)c1)c1ccc(C(=C2C=CC(=[N+](CC)Cc3cccc(S(=O)(=O)O)c3)C=C2)c2ccccc2S(=O)(=O)[O-])cc1`, the Potency result is “inactive”.
